From PubChem BioAssay (NCATS)
“And” between values parts separate entries of the source, which are not always exact repeats. Identical values can stand only once. Results filed as inconclusive are left out. A call without a number means that no potency is given here. Some compounds were tested as several samples or in several runs, with calls that do not always agree. The source made the active and inactive calls. Unless noted, calls follow the shape of the dose curve; as a rule, active = well fitted curve in the direction sought with a large enough effect; inconclusive = small, poorly fitted or top-dose-only effect, or another doubt; inactive = no such curve, though single readings can be large; an effect the other way counts as inactive or inconclusive.

Experiments:
[1] = qHTS Assay for Identification of Small Molecule Antagonists for NFkB Signaling Pathway (AID 895; active = well fitted inhibition curve with a large enough effect in the signal ratio, with a control signal flat, not every such curve was filed as active; the % refers to the signal ratio; also: potency is read from the fitted curve at half-maximal effect)
How it was run: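 ME-180 NFkB-bla cells (beta-lactamase under NFkB response element), plated overnight, treated with compound then 10 pM TNF alpha (about EC50) for 5 hrs at 37 C. LiveBLAzer FRET read at 460/530 nm emission, 405 nm excitation.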

[2] = molecular target: Cytochrome P450 2C19 (Homo sapiens) (UniProt P33261); experiment: qHTS Assay for Inhibitors and Substrates of Cytochrome P450 2C19 (AID 899); also: nearly all actives have a fitted effect of over 60% in size; also: potency is read from the fitted curve at half-maximal effect
Cytochrome P450 2C19 (Homo sapiens), sequence (P33261 whole entry, looked up): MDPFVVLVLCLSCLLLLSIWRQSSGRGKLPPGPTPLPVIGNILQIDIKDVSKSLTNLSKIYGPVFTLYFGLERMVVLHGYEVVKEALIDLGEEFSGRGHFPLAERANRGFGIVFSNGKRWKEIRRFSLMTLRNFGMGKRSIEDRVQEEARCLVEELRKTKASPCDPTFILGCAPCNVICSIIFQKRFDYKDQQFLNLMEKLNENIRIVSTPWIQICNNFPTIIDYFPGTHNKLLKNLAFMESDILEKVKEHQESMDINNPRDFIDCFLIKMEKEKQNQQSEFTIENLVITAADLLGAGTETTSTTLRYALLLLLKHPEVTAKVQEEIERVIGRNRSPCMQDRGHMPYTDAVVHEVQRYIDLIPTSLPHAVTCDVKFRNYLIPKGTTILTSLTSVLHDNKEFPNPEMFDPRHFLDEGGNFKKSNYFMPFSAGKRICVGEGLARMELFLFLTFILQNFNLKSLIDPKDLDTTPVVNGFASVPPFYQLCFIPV
How it was run: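 Signal comes from luciferase acting on luciferin released by CYP2C19-mediated hydroxylation of Luciferin-H EGE, 10uM (KM). Assay mix: 5nM enzyme, 50mM KPO4; 60 min at 37C with NADPH regeneration. Data normalized against 57uM ketoconazole.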

[3] = Confirmation and Secondary Assay for Modulators of Hemoglobin Beta Chain Splicing at IVS2 654 locus (AID 910);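 also: HeLa cells stably carrying EGFP split by mutant beta-globin IVS2-654 intron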
How it was run: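 HeLa cells stably expressing EGFP interrupted by β-globin IVS2-654 intron, seeded overnight in Opti-MEM/2% FCS, then treated 2 days at 37 °C. Restored splicing read as total peak GFP intensity per well by laser scanning cytometry (488 nm excitation, 500–520 nm emission); 500 nM antisense PNA as control.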

[4] = qHTS Assay for Identification of Small Molecule Agonists for Thrombopoietin (TPO) Signaling Pathway (AID 917)
How it was run: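 Ba/F3 (mouse) + hTPO receptor + GpIIb-promoter luciferase; IL-3 withdrawn overnight; compound + 26 pM TPO (EC50), 24 hrs, 37 C, 5% CO2; Steadylite luminescence, 10 min RT.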

[5] = Confirmation and Secondary Assay for Modulators of Hemoglobin Beta Chain Splicing at IVS2 705 locus (AID 930);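 also: HeLa cells stably expressing the EGFP-705 splicing reporter; series mostly up to about 46 µM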
How it was run: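 Restored EGFP fluorescence after 2-day compound exposure reports splicing correction in IVS2-705 EGFP reporter HeLa cells; positive control was 500 nM splice-blocking PNA oligo. Signal measured as well total peak GFP intensity (488 nm excitation).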

[6] = molecular target: Muscarinic acetylcholine receptor M1 (Rattus norvegicus) (UniProt P08482); experiment: qHTS Assay for Antagonists of Acetylcholine Muscarinic M1 Receptor: Kinetic Measurement of Intracellular Calcium Response (AID 943); also: nearly all actives have a fitted effect of over 75% in size; also: potency is read from the fitted curve at half-maximal effect
Muscarinic acetylcholine receptor M1 (Rattus norvegicus), sequence (P08482 whole entry, looked up): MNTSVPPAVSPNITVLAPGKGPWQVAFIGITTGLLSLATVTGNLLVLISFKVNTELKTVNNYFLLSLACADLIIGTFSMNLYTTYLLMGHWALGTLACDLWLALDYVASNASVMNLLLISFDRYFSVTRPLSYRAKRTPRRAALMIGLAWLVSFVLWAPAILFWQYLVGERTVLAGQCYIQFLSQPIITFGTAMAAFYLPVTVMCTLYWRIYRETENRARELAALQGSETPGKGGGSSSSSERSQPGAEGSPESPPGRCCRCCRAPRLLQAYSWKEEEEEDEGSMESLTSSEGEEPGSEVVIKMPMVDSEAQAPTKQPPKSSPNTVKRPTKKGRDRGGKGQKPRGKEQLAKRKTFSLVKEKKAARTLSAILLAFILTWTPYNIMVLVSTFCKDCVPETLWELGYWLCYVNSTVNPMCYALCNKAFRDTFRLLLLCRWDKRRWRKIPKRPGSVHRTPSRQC
How it was run: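 Read-out: peak over basal Fluo-4 fluorescence, kinetic at 1 Hz for 4 min after EC80 carbachol (100 nM final). Rat M1-CHO cells, dye loaded 1 h at 37C, compound added 10 min before agonist.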

[7] = molecular target: Muscarinic acetylcholine receptor M1 (Rattus norvegicus) (UniProt P08482); experiment: qHTS Assay for Antagonists of Acetylcholine Muscarinic M1 Receptor: Measurement of IP-One Response (AID 944); also: nearly all actives have a fitted effect of over 75% in size; also: potency is read from the fitted curve at half-maximal effect
How it was run: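 Read-out: HTRF competition between d2-IP1 and Eu-cryptate anti-IP1 antibody, emission 620 and 665 nm. Stimulus was carbachol, EC80 (200 nM), for 30 min in M1-CHO cells (rat receptor), after 10 min compound pre-treatment.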

[8] = molecular target: Pyruvate kinase (Leishmania mexicana) (UniProt Q27686); experiment: qHTS Validation Assay for Inhibitors of Leishmania Mexicana Pyruvate Kinase (AID 945)
Pyruvate kinase (Leishmania mexicana), sequence (Q27686 2-499 E452W): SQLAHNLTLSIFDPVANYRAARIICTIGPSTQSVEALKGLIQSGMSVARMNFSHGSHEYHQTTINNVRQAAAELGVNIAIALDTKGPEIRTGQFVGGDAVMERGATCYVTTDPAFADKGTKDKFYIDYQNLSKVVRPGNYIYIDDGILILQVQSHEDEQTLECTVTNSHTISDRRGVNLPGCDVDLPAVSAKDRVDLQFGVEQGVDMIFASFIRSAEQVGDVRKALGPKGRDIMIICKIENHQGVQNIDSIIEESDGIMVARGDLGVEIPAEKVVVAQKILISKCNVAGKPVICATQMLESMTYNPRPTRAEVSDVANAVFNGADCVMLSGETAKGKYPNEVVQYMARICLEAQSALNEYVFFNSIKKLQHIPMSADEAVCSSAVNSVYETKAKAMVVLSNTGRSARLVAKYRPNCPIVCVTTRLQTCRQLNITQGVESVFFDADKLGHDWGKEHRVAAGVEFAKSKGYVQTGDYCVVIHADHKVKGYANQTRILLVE
How it was run: (§1)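 Purified LmPYK (E451W mutant, 0.2 nM) was incubated 1 h at room temperature with 0.5 mM PEP and 0.1 mM ADP in 50 mM imidazole pH 7.2, 50 mM KCl, 7 mM MgCl2; ATP formed was read by PKLight luminescence, normalized to DMSO wells.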

[9] = molecular target: Pyruvate kinase PKM (Homo sapiens) (UniProt P14618); experiment: qHTS Assay for Activators of Human Muscle Pyruvate Kinase (AID 954; active = well fitted curve in the direction sought with a large enough effect, not every such curve was filed as active)
Pyruvate kinase PKM (Homo sapiens), sequence (P14618 whole entry, looked up): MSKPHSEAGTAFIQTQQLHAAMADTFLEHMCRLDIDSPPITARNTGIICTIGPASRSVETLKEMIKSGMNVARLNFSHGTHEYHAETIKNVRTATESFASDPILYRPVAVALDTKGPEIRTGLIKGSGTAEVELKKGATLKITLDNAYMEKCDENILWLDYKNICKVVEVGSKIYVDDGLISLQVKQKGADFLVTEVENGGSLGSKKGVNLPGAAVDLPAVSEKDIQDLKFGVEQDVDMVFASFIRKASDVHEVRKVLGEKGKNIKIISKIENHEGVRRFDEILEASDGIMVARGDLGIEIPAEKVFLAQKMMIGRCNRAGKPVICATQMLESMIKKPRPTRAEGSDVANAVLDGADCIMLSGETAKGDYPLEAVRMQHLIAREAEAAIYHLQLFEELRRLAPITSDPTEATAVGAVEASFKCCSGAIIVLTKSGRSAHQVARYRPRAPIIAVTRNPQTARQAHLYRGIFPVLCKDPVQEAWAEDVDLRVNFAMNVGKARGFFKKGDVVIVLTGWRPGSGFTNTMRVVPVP
How it was run: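 Compound pinned into substrate mix (0.5 mM PEP, 0.1 mM ADP), then 0.1 nM PKM2 added; 1 h, RT. Stop/detection luciferase reagent added, luminescence read. Normalized to no-inhibition and no-enzyme or reference-inhibitor controls.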

[10] = qHTS Assay for Identification of Small Molecule Agonists for Hypoxia Response Element Signaling Pathway (AID 914; active = well fitted activation curve with a large enough effect in the signal ratio, with a control signal flat, not every such curve was filed as active; the % refers to the signal ratio); conditions: ME-180 (cervical carcinoma) HRE-bla reporter, beta-lactamase ratio, CoCl2, 17 h; activation: stronger effect = higher value
How it was run: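 AC50 values come from titration-series %Activity, taken as the 460/530nm ratio of CCF4 fluorescence (excitation 405nm). CellSensor HRE-bla ME-180 cells were treated 17 hours at 37 C with compound plus an EC50 level of CoCl2.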

[11] = molecular target: Pyruvate kinase PKM (Homo sapiens) (UniProt P14618); experiment: qHTS Assay for Inhibitors of Human Muscle Pyruvate Kinase (AID 958)
How it was run: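 Human PKM2 activity is measured as ATP generation, detected by luciferase-coupled luminescence. The enzyme (0.1 nM) acts on 0.5 mM PEP and 0.1 mM ADP for 1 h at ambient temperature; data are normalized to uninhibited and full-inhibition wells.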

[12] = molecular target: Pyruvate kinase (Leishmania mexicana) (UniProt Q27686); experiment: qHTS Validation Assay for Activators of Leishmania Mexicana Pyruvate Kinase (AID 959)
How it was run: as §1

Row | SMILES | Potency [1] | Potency [2] | Potency [3] | Potency [4] | outcome [5] | Potency [6] | Potency [7] | Potency [8] | outcome [9] | activation [10] | Potency [11] | Potency [12]
1 | NC/C=C\C(=O)O | inactive | inactive | inactive | inactive | inactive | inactive | inactive | inactive | inactive |  |  | 
2 | CCSC(=N)N | inactive |  | inactive | inactive | inactive | inactive | inactive | inactive | inactive |  |  | 
3 | O=C(O)C1=CCNCC1 | inactive |  | inactive | inactive | inactive | inactive | inactive | inactive | inactive |  |  | 
4 | Cc1ccc2c(c1)C(N1CCN(C)CC1)=Nc1cccnc1N2 | 11.2 µM (active) |  |  | inactive |  | 0.0355 µM (active) | 0.0794 µM (active) | inactive | inactive |  |  | 
5 | Cn1c(=O)[nH]c2ncn(C)c2c1=O | inactive |  | inactive | inactive | inactive | inactive | inactive | inactive | inactive |  |  | 
6 | CC[C@H](NC(=O)c1c(C)c(-c2ccccc2)nc2ccccc12)c1ccccc1 | 12.6 µM (active) | 25.1 µM (active) |  | inactive |  |  | inactive | inactive | inactive |  |  | 
7 | N[C@H](C(=O)O)[C@H](O)C(=O)O | inactive |  |  | inactive |  | inactive | inactive | inactive | inactive |  |  | 
8 | CC(=O)NCCc1c[nH]c2ccc(O)cc12 | inactive |  | inactive | inactive | inactive | inactive | inactive | inactive | inactive |  |  | 
9 | O=c1[nH]ccc2c(O)cccc12 | inactive |  |  | inactive |  | inactive | inactive | inactive | inactive |  |  | 
10 | C/C(=C\c1ccc(C(=O)O)cc1)c1ccc2c(c1)C(C)(C)CCC2(C)C | 10 µM (active) |  |  |  |  |  | inactive | inactive | inactive | -65.3% (inactive) |  | 
11 | O=C(O)C1=CC(=C(c2ccc(O)c(C(=O)O)c2)c2ccc(O)c(C(=O)O)c2)C=CC1=O | inactive |  | inactive |  | inactive | inactive | inactive | inactive |  |  | inactive | 
12 | Cc1nc2c(OCc3ccccc3)cccn2c1CC#N | inactive | inactive |  | inactive |  |  | inactive | inactive | inactive |  |  | 
13 | CN[C@H](CC(=O)O)C(=O)O | inactive | inactive |  | inactive |  |  | inactive | inactive | inactive |  |  | 
14 | NC1(C(=O)O)CCCCC1 | inactive | inactive |  | inactive |  |  | inactive | inactive | inactive |  |  | 
15 | Cc1nc(N=Nc2ccc(C(=O)O)cc2)c(COP(=O)(O)O)c(C=O)c1O | inactive | inactive |  | inactive |  | inactive | inactive | inactive | inactive |  |  | 5.01 µM (active)
16 | NCCCNCCCCNCCCN | inactive | inactive and 7.94 µM (active) |  |  |  |  | inactive | inactive | inactive |  |  | 
